Compound activity (PubChem)
ARNT-TACC3 inh: ARNT/TACC3 interaction disruption; AlphaScreen His-ARNT PAS-B/GST-TACC3 binding, luminescence; TACC3 fragment carries E629A point mutation; inhibition, % at 9.99 µM; 390,000 compounds, 0.66% hits; Q9Y6A5;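 active means mean inhibition of replicates at least 50% and at least half of replicates each reaching 50%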
HSF1 inhib: HSF1 inhibition; activity change, negative = inhibition, % at 7.5 µM (by protocol); NIH3T3-HGL HSE-luciferase, MG132-induced, luminescence 8 h; hits give low values; 300,000 compounds, 0.77% hits;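 active means more than half of replicate wells show activity change below -50%, luminescence cut by over half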;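 further: luciferase reports HSF-1 transcriptional activity via heat shock element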
HIF act: HIF pathway transcriptional activation | 300,000 compounds, 0.32% hits | U2OS HRE-luciferase reporter, luminescence; normalized: DMSO 0%, desferrioxamine 100% | activation, % at 7.5 µM (by protocol);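 active means mean activation of at least 10% of the iron chelator positive control signal, with at least half of replicates also reaching 10%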
HSP90 refold inh: blocks HSP90-mediated luciferase refolding in reticulocyte lysate. 290,000 compounds, 0.91% hits. AID 1789. inhibition, % at 5.6 µM. Rabbit reticulocyte lysate, luciferase refolding luminescence, 3 h;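 active means inhibition above the screen-wide mean plus 3 SD, computed separately per campaign, cut at about 16% in these data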;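 further: inhibitors lower the luminescence because luciferase stays unfolded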
HSF-1 act: increases HSF-1 driven luciferase reporter signal. activation, % at 9 µM. NIH3T3-HGL HSF-1 luciferase reporter, MG132, 8 h; 100% = twice DMSO control signal. 300,000 compounds, 1.7% hits;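 active means mean replicate activation of at least 50% with a set share of replicates each reaching 50%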
Hits are given with their value; – = inactive; · = no result shown. Shown are actives, neighbours in structure and some others; about 3.1% of the full set was active somewhere.

SMILES	ARNT-TACC3 inh	HSF1 inhib	HIF act	HSP90 refold inh	HSF-1 act
CCc1ccc(OC(C)C(=O)N(Cc2ccco2)C2CCS(=O)(=O)C2)cc1 (stereo not given)	–	-83.0	–	–	–
Cc1ccc(C(=O)NCCSC(C)(C)C)cc1[N+](=O)[O-]	–	–	–	–	–
COc1ccc(NC(=O)N[C@H]2CC[C@H](CCn3cc(-c4ccccn4)nn3)O[C@H]2CO)cc1	–	·	·	·	·
C[C@H]1CN([C@@H](C)CO)C(=O)c2cccc(NC(=O)C3CCCCC3)c2O[C@@H]1CN(C)CC1CC1	–	·	·	·	·
CCOC(=O)c1ccc(N2Cc3ccccc3C2=NC(=O)c2cccc([N+](=O)[O-])c2)cc1	–	–	–	·	68
O=S(=O)(Cc1noc(-c2ccccc2Cl)n1)c1ccccn1	–	–	–	–	61
COc1cccc(CNC(=O)CSc2ccc(-c3ccco3)nn2)c1	–	–	–	–	–
O=c1oc2ccccc2c(O)c1Sc1c(O)c2ccccc2oc1=O	76	·	·	·	·
CCOC(=O)C1CCN(C(=O)c2cc3cc4ccc(C)cc4nc3o2)CC1	–	–	–	–	–
Cc1cc(N/N=C/c2ccc([N+](=O)[O-])o2)nc2ccccc12	–	–	–	–	65
COc1cccc(CNC(=O)C[C@@H]2CC[C@H](NC(C)=O)[C@@H](CO)O2)c1	–	·	·	·	·
COc1ccc(C(=O)NC2CCN(C(=S)NCc3ccco3)CC2)cc1	–	–	–	–	55.9
CN(C)c1ccc(C(C[N+](=O)[O-])c2c(N)n(C)c(=O)n(C)c2=O)c(F)c1C#N (stereo not given)	–	–	–	–	66.4
CO[C@@H](CN(C)Cc1cc(F)ccc1F)[C@@H](C)CN(C(=O)Nc1ccc(C(F)(F)F)cc1)[C@@H](C)CO	–	·	·	·	·
Fc1ccccc1SCc1nnc(-c2ccccc2Br)o1	–	–	–	–	79
C[C@H]1CN([C@@H](C)CO)S(=O)(=O)c2ccc(C3=CCCC3)cc2O[C@@H]1CN(C)C(=O)c1ccncc1	–	·	·	·	·
OC[C@H]1Nc2ccc(C#Cc3ccc(F)cc3)cc2[C@@H]2[C@H]1CCN2Cc1nccs1	–	·	·	·	·
COc1cc2[nH]c(=S)nc(NCCc3ccc(C)cc3)c2cc1OC	–	·	·	–	·
CC(=O)N1N=C(c2ccccc2)CC1c1ccccc1[N+](=O)[O-] (stereo not given)	–	–	–	–	109
C/C=C/c1ccc2c(c1)O[C@H](CN(C)C(=O)c1ccccn1)[C@H](C)CN([C@@H](C)CO)S2(=O)=O	–	·	·	·	·
Cc1cc(C)c2nc3s/c(=C/c4ccccc4)c(=O)n3c2c1	·	·	·	–	·
CCOc1ccc2c(c1)C(N(CCN1CCOCC1)C(=O)Nc1ccc(OC)cc1OC)CC(C)(C)O2 (stereo not given)	–	–	–	–	–
O=C(NCc1ccccn1)c1ccc(/C=N/O)nc1	38	–	–	–	–
CN(C)c1ccc2c(c1)C(=NO)c1ccccc1-2	–	·	·	·	·
O=C(/C=C/c1ccccc1)Nc1cccc(C(=O)O)c1	–	-78	–	89	–
SMILES	ARNT-TACC3 inh	HSF1 inhib	HIF act	HSP90 refold inh	HSF-1 act
O=C([C@H]1[C@H](CO)[C@H]2Cn3c(cccc3=O)[C@H]2N1CC1CC1)N1CCc2ccccc2C1	–	·	·	·	·
CC(C)(C)[C@H]1C=C(C(=O)Nc2ccccc2)O[C@@H](OCCCCO)C1	–	-61	–	·	–
CC(O)CNCCCOc1ccc(Cl)cc1C(C)(C)C (stereo not given)	–	-65.7	–	–	–
NC(=O)CCN1CCN(CCOC2Cc3cc(Cl)ccc3Sc3ccccc32)CC1 (stereo not given)	–	–	–	–	59
O=C(Cn1c(=O)c2cccn2c2ccccc21)NCc1cccc(F)c1	–	–	–	–	–
Cc1ccccc1NC(=O)c1ccc2c(c1)OCCO2	–	-65	–	–	–
Cc1cc(SCC(=O)N/N=C/c2ccc(O)c(O)c2)c(C)cc1Br	–	–	–	–	63
CCCc1nnc(NC(=O)CS(=O)(=O)c2ccc(C)cc2)s1	–	–	–	–	–
O=C(CSc1nnc(SCc2ccc(Cl)cc2)s1)N/N=C/c1c(Cl)cccc1Cl	–	–	–	–	60
COc1ccnc(CSC(N)=Nc2ccc(F)cc2)c1	82	–	–	–	–
CN1[C@H](C(=O)NC2CCCCC2)[C@@H](CO)[C@@H]2Cn3c(ccc(-c4cccc(F)c4)c3=O)[C@@H]21	–	·	·	·	·
ON=C1c2ccccc2-c2ccccc21	–	–	–	–	57
CC(=O)N1c2ccc(S(=O)(=O)N3CCCC3)cc2CC1C(=O)NCc1ccc(N(C)C)cc1 (stereo not given)	–	–	–	–	57
C[C@H]1CN([C@@H](C)CO)C(=O)c2cc(NC(=O)Nc3ccccc3)ccc2O[C@@H]1CN(C)S(=O)(=O)c1ccc(F)cc1	–	·	·	·	·
CC(C)NC(=O)N(C)C[C@H]1OCc2ccccc2-c2c(n(C)c3ccccc23)C(=O)N([C@@H](C)CO)C[C@@H]1C	–	·	·	·	·
CN1/C(=C/C(=O)c2nc(S(C)(=O)=O)ncc2Cl)C(C)(C)c2ccccc21	–	-92	·	–	–
COc1ccc(CN(C)CC(=O)Nc2ccc(SC(F)F)cc2)cc1OC	–	–	57	–	–
O=C(NC1CCCC1)C1CCN(C(=O)c2ccc(Cl)cc2)CC1	–	–	–	–	54
Cn1c(/C=C/c2ccc(Cl)cc2)nc2ccccc2c1=O	–	–	–	–	–
CCOc1cc(C(=S)N2CCOCC2)ccc1OS(=O)(=O)c1ccc(OC)cc1	–	-78.0	–	–	–
COc1cccc(NC(=O)n2ncc3c(C)cccc32)c1	–	–	–	35.3	–
CC[C@@]12C(=O)N(c3ccc(C)cc3)C(=O)N1[C@H](c1cccc(C)c1)[C@@H]1C(=O)N(Cc3ccccc3)C(=O)[C@@H]12	–	–	–	·	–
O=S(=O)(c1ccc(F)cc1)N1CCCCN2[C@H](CO)[C@@H](c3ccc(-c4ccccc4)cc3)[C@H]2C1	–	·	·	·	·
Cc1cc(C)c2cc(CN(Cc3ccco3)C(=S)NCC3CCCO3)c(=O)[nH]c2c1 (stereo not given)	–	–	–	–	299
Cc1ccc(N(C)S(=O)(=O)c2ccc(-c3cc(C)no3)s2)cc1	·	–	9.7	–	–
SMILES	ARNT-TACC3 inh	HSF1 inhib	HIF act	HSP90 refold inh	HSF-1 act
COc1ccccc1CN=C1Nc2ccccc2CS1	–	–	–	–	123
c1ccc(SCc2cc(-c3ccccc3)no2)cc1	–	–	–	–	67
CC(C)[C@H](NC(=O)[C@@H]1Cc2ccccc2CN1)C(=O)Nc1ccc2c(c1)OCCO2	–	–	–	–	–
C[C@H](CO)N1C[C@H](C)[C@H](CN(C)C(=O)Cc2ccncc2)Oc2cc(C#CC3CCCCC3)ccc2S1(=O)=O	–	·	·	·	·
Cc1cc(C(=O)N/N=C/c2ccccn2)n[nH]1	·	–	–	–	–
COc1ccc(NC(=O)c2cc3n(n2)C(C(F)(F)F)CC(c2ccco2)N3)cc1 (stereo not given)	–	–	–	–	–
C[C@H](CO)N1C[C@H](C)[C@H](CN(C)S(=O)(=O)c2ccc(F)cc2)Oc2cc(C#Cc3ccc(F)cc3)ccc2S1(=O)=O	–	·	·	·	·
CCS(=O)(=O)Nc1ccc(-c2nc3cccnc3s2)cc1	–	–	–	36	–
